CYP2C9 activ – human CYP2C9 activators, primary screen, biochemical, luminescence. hit rate 1.4% among 96,000. AID 1024, 2008. recombinant CYP2C9, luciferin-H conversion; hits give high values; factor 1 = untreated enzyme, 0 = blocked. activation factor at 5 µM;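 active = activation factor of 2 or more for CYP2C9 at a 5 µM dose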
CYP2C9 inh – blockers of cytochrome P450 2C9 activity – biochemical, luminescence, ADME assay, primary screen; P11712; CYP2C9 Supersomes, luciferin-H conversion; inhibition, % at 5 µM; hit rate 20% among 96,000; AID 777, 2007;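 active = blocking of liver enzyme CYP2C9 beyond about 50% at 5 µM, limit read from the data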
CYP2C19 inhib – blockers of cytochrome P450 2C19 activity – biochemical, luminescence, ADME assay, primary screen | P33261 | CYP2C19 Supersomes, luciferin-H EGE luminescence, 30 min | inhibition, % at 5 µM | hit rate 21% among 96,000;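 active = CYP2C19 inhibition above a set limit at 5 µM in the primary screen, cut at about 50% in these data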
sEH act – soluble epoxide hydrolase activators, primary screen, biochemical, human sEH; hit rate 0.04% among 91,000; Bifunctional epoxide hydrolase 2 (Homo sapiens), P34913; purified human sEH enzymatic activity, activator screen; activation, % at 2 µM; AID 717, 2007; in the data active = activation above about 37%
Target sequence (P34913 whole entry, looked up): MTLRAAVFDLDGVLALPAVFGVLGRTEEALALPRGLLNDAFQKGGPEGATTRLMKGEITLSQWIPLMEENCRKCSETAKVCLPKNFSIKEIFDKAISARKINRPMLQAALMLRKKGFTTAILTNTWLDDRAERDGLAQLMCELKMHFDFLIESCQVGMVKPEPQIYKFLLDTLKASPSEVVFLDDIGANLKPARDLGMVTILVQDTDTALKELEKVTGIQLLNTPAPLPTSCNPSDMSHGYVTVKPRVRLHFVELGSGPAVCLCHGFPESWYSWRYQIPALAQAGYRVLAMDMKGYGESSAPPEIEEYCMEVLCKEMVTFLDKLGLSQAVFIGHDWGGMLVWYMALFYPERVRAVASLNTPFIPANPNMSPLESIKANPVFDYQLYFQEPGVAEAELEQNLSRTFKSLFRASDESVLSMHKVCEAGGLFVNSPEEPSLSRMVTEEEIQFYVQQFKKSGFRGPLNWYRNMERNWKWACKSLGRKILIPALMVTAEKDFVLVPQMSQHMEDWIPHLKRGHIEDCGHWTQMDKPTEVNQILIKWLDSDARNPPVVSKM
sEH inh – soluble epoxide hydrolase inhibitors, primary screen, biochemical, human sEH | Bifunctional epoxide hydrolase 2 (Homo sapiens), P34913 | recombinant human sEH enzymatic activity assay | inhibition, % at 2 µM | hit rate 0.34% among 91,000 | AID 707, 2007; in the data active = inhibition above about 80%
CYP2C19 activ – human CYP2C19 activators, primary screen, biochemical, luminescence; Cytochrome P450 2C19 (Homo sapiens), P33261; 96,000 tested, under 10 active; activation factor at 5 µM; recombinant CYP2C19, luciferin-H EGE luminescence; hits give high values; 0 = fully inhibited enzyme, 1 = untreated enzyme; AID 1025, 2008;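 active = activation factor of at least 2 at 5 µM in the primary screen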
A number is an active result; - = inactive; . = no result given. In the library only some 27% were active in any assay of this set; here they are far more common.

SMILES	CYP2C9 activ	CYP2C9 inh	CYP2C19 inhib	sEH act	sEH inh	CYP2C19 activ
Cc1ccc(C(=O)OCCN2CCN(c3ncc(C(F)(F)F)cc3Cl)CC2)cc1	-	-	-	-	-	-
CC(=O)N1CCN(C(=O)CCc2c[nH]c3ccccc23)CC1	-	-	-	-	-	-
COc1ccc(S(=O)(=O)n2ccc(-c3ccc(OCCN(C)c4ccccn4)cc3)n2)cc1	-	57	-	-	-	-
CCOc1ccc(CCNC(=O)CCn2cccc2)cc1OCC	-	-	-	-	-	-
CCOC(=O)C1CCN(Cc2ccccc2C)CC1	-	-	77	-	-	-
COc1ccc(OC)c(C(c2nnnn2C2CCCC2)N2CCN(c3ccccc3)CC2)c1 (stereo unspecified)	-	82	90	.	.	-
COC(=O)c1cc(NC(=O)CSc2nncn2C)cc(C(=O)OC)c1	-	-	-	-	-	-
CC1=CC(C)(C)N2C(=O)C3(C(C#N)=C(N)Oc4cc(C)oc(=O)c43)c3cccc1c32 (stereo unspecified)	-	-	-	-	-	-
Cn1c(-n2c(-c3ccco3)nc3ccccc3c2=O)nc2ccccc21	-	-	-	-	-	-
O=C(NC1CCCCCCC1)c1cnccn1	-	-	63	-	-	-
CC(C)OC(=O)CSc1nnc(-c2ccc(Cl)cc2Cl)n1N	-	59.1	65.0	-	-	-
O=c1cc(CSc2nnc(Nc3ccccc3)s2)nc2sccn12	-	-	-	-	-	-
CCOc1ccccc1NC(=O)c1cc(Cl)ccc1NC(=O)c1ccco1	-	-	-	-	-	-
CCOc1ccccc1NC(=O)C1=C(C)NC(=O)NC1c1cccc(OC)c1OC (stereo unspecified)	-	-	-	-	-	-
Cc1cccc(NC(=O)CSc2nccn2C)c1	.	.	.	-	-	.
CCC1(C)N=C(c2ccc3c(c2)OCO3)CC(c2ccccc2O)N1 (stereo unspecified)	-	74	59	-	-	-
CCCCC12CN3CC(C)(CN(C1)C31C(=O)N(C)c3ccc(C)cc31)C2=O (stereo unspecified)	.	.	.	-	-	.
COc1ccc(NC(=O)CSc2nc(C)cc(C)n2)cc1	-	-	86.7	-	-	-
CCCCCN(C(=O)NC(=O)Nc1nncs1)S(C)(=O)=O	-	61	-	-	-	-
O=C(Nc1ccc2c(c1)oc1ccccc12)c1ccc(Br)o1	-	-	-	-	-	-
CCOc1c2ccc(C(=O)NCCCCc3ccccc3)cc2nn1CC	-	-	-	-	-	-
COc1ccccc1N1CCN(C(=O)C(=O)N/N=C/c2cccc(O)c2)CC1	-	-	-	-	-	-
COC(=O)c1ccccc1NC(=O)CSc1n[nH]c(CC(C)C)n1	-	-	86	-	-	-
Cc1ccc(S(=O)(=O)n2cnc3cc([N+](=O)[O-])ccc32)c(C)c1C	-	-	-	-	-	-
Cc1cc(C)c(NC(=O)/C=C\C(=O)O)c([N+](=O)[O-])c1	-	-	-	-	-	-
SMILES	CYP2C9 activ	CYP2C9 inh	CYP2C19 inhib	sEH act	sEH inh	CYP2C19 activ
CCC(=O)Nc1sc(C(=O)OC)c(C)c1C(=O)OC	-	-	-	.	.	-
Cc1cc(NC(=O)CCCSc2nc(-c3ccco3)cc(C(F)(F)F)n2)no1	-	-	-	-	-	-
CC(C)NS(=O)(=O)c1ccc(OCC(=O)Nc2ccc(F)cc2F)cc1	-	50	-	-	-	-
CC(C)(C)NC(=O)C1Cc2ccccc2CN1C(=O)Nc1cccc(Cl)c1 (stereo unspecified)	-	-	-	-	-	-
Oc1ccccc1/C=N/Nc1nccnc1Cl	-	-	72	-	-	-
O=C(Nc1nc2n(n1)C(c1ccccc1)C=C(c1ccccc1)N2)c1ccco1 (stereo unspecified)	-	73	-	.	.	-
COc1ccccc1C(c1nnnn1C1CCCC1)N1CCN2CCCC2C1 (stereo unspecified)	-	85	-	-	-	-
CN(CC(=O)NCc1ccco1)S(=O)(=O)c1cccc2cccnc12	-	-	-	-	-	-
CCOC(=O)N1CCN(C(=O)CCCn2c(=S)[nH]c3ccc(Br)cc3c2=O)CC1	-	69	73	-	-	-
CC(=O)Nc1ccc(S(=O)(=O)Nc2cccc(-c3nc4ccccc4o3)c2)cc1	-	98	91	-	-	-
N#C/C(=C\c1cc(Cl)ccc1O)C(=O)NC1CCCCC1	-	61	-	-	-	-
CCOC(=O)Cn1cnc2sc3c(c2c1=O)CCC3	-	-	-	-	-	-
COC(=O)c1ccccc1NC(=O)CN1C(=O)CSC1=O	-	-	-	.	.	-
COc1ccc(C(c2nnnn2Cc2cccs2)N2CCN(c3ccccc3F)CC2)cc1OC (stereo unspecified)	-	-	-	.	.	-
CC(C)(C)NS(=O)(=O)c1ccc(OCC(=O)NCCC2=CCCCC2)cc1	-	84	85	-	-	-
O=C(CCc1c[nH]c2ccccc12)NCC1CCCO1 (stereo unspecified)	3.1	-	88.9	-	-	-
CCS(=O)(=O)CCSc1nc2ccccc2s1	-	-	72	-	-	-
O=C1Nc2ccccc2N=C(c2ccccc2)C1N1CCOCC1 (stereo unspecified)	-	58.9	54.3	-	-	-
O=c1oc2c3c4c(cc2c2c1CCC2)OCCN4CCC3	-	-	-	-	-	-
Cc1ccccc1CSCC(=O)c1c(N)n(C)c(=O)n(C)c1=O	-	58	99	-	-	-
COc1ccc(NC(=O)COC(=O)[C@@H]2CCCN2C(=O)c2cccs2)c(OC)c1	-	56	-	-	-	-
CCCc1nc2ccc(NC(=O)NCCC(=O)OCC)cc2c(=O)n1Cc1ccc(Cl)cc1	.	.	.	-	-	.
Cn1c(=O)[nH]c(=O)c2c1nc(Br)n2CC(O)COc1ccccc1 (stereo unspecified)	-	-	-	-	-	-
COc1ccc(/C(O)=C2\C(=O)C(=O)N(CCCN(C)C)C2c2ccccc2F)cc1Cl (stereo unspecified)	-	-	-	.	.	-
CC(C)Sc1oc(-c2ccco2)nc1S(=O)(=O)c1ccccc1	.	.	.	-	-	.
